Results on 28 compounds are retold here after PubChem BioAssay (NCATS).

“And” between values parts separate entries of the source, which are not always exact repeats. Identical values can stand only once. Results filed as inconclusive are left out. Some structures have more than one record in an assay (separate samples or runs), and their calls can disagree. The source made the active and inactive calls. The call rests on the fitted dose curve; in most records, active means well fitted inhibition curve with a large enough effect; inconclusive means small, poorly fitted or top-dose-only effect; inactive means flat fitted curve, though single readings scatter.

Assay [1] addresses Glutathione peroxidase 1 (Homo sapiens) (UniProt P07203). Nature of the assay: Primary qHTS Assay for Inhibitors of Recombinant Selenoprotein Glutathione Peroxidase 1 (GPX1) (AID 1845191). Further: nearly all actives have a fitted effect of over 65% in size. Further: potency means the concentration at half of the fitted maximal effect. The following applies: recombinant GPX1, GR-coupled NADPH fluorescence, 15 min; series mostly up to 48.8 µM. A digest of the protocol: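 10 nM GPX1 + cpd, 30 min RT; start w/ 1 mM GSH, 0.5 mM cumene hydroperoxide, 0.5 mM NADPH, 100 nM GR, 0.01% BSA; buffer 50 mM Tris-HCl pH 7.5, 2 mM EDTA, 150 mM NaCl; Fl 340/450, 0 & 15 min.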

Assay [2] addresses Phospholipid hydroperoxide glutathione peroxidase GPX4 (Homo sapiens) (UniProt P36969). The experiment in a line: Primary qHTS Assay for Inhibitors of Recombinant Selenoprotein Glutathione Peroxidase 4 (GPX4) (AID 1845192). Further: nearly all actives have a fitted effect of over 65% in size. Further: potency means the concentration at half of the fitted maximal effect. The conditions noted are these: recombinant GPX4, GR-coupled NADPH fluorescence, 15 min; series mostly up to 50 µM. The essentials:
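NADPH consumption, followed by fluorescence at 340/450 nm between 0 and 15 min, reports GPX4 activity via coupled glutathione reductase (100 nM). Enzyme 200 nM was pre-exposed to compound 30 min; 0.5 mM cumene hydroperoxide and 1 mM GSH served as substrates.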

Assay [3] addresses Luciferin 4-monooxygenase (Photinus pyralis) (UniProt P08659). The experiment in a line: Primary firefly luciferase (FLuc) qHTS assay for identification of artifact compounds. (AID 1845220). Further: nearly all actives have a fitted effect of over 60% in size. The conditions noted are these: purified firefly luciferase, luminescence, 5 min; series mostly up to 54.1 µM. The essentials:
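Compounds sat 15 min at room temperature with 10 uM luciferin and 10 uM ATP (pH 7.6 Tris acetate). Firefly luciferase (10 nM final) was then added, and luminescence was read 5 min later. Data normalized to no-enzyme and DMSO controls were Hill-fitted.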

Chain of Phospholipid hydroperoxide glutathione peroxidase GPX4 (Homo sapiens) (P36969 whole entry, looked up): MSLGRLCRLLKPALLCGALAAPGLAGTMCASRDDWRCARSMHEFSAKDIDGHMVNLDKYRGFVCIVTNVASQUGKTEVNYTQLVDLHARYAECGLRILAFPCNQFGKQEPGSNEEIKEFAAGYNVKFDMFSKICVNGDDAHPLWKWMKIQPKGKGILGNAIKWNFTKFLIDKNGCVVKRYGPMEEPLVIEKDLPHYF
Chain of Glutathione peroxidase 1 (Homo sapiens) (P07203 whole entry, looked up): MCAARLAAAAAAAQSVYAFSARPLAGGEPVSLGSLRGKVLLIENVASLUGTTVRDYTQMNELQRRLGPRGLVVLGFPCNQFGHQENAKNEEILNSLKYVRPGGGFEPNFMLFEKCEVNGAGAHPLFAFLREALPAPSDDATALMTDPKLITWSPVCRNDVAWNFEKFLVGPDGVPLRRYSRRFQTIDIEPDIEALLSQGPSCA

Regarding `CCOc1ccc2c(c1)C(C)=CC(C)(C)N2`, in assay [1], the Potency entry was “inactive”. In addition, in assay [2], the Potency was 31.6 µM (active).
For the compound `CCOc1nc2cccc(C(=O)OCc3oc(=O)oc3C)c2n1Cc1ccc(-c2ccccc2-c2noc(O)n2)cc1`, in assay [1], the Potency result was “inactive”. Further, the Potency result in assay [2] is “inactive and 12.6 µM (active)”.
As to `C[C@@H]1CC[C@]2(C)C(C[C@@H](O)[C@H](O)[C@]23CO3)[C@@]1(C)CCc1ccoc1` (stereo partly drawn), the Potency result in assay [1] and in assay [2] was “inactive” each time.
Regarding `O=CCCCC=O`, the Potency entry in assay [1] and in assay [2] was “inactive” each time.
As for `COC(=O)[C@H]1[C@H]2C[C@@H]3c4[nH]c5ccccc5c4CCN3C[C@H]2C[C@@H](OC(=O)c2cc(OC)c(OC)c(OC)c2)[C@@H]1OC`, the Potency entry in assay [1] is “inactive”. For the same compound, in assay [2], the Potency was 17.8 µM (active).
On to `O=C(/C=C/c1c(C(=O)O)[nH]c2cc(Cl)cc(Cl)c12)Nc1ccccc1`, for which the Potency result in assay [1] and in assay [2] was “inactive” in each case.
As for `C=C1CCC2C(C)(CO[C@@H]3O[C@H](CO)[C@@H](O)[C@H](O)[C@H]3O)C(O)CCC2(C)C1C(=O)CC1=CCOC1=O` (stereo partly drawn), the Potency entry in assay [1] and in assay [2] was “inactive” throughout.
On to `CO/N=C(\C(=O)N[C@@H]1C(=O)N2C(C(=O)O)=C(CSc3cnns3)CS[C@H]12)c1csc(N)n1`, for which the Potency in assay [1] was 20.2 µM (active); in assay [2], 15.8 µM (active).
The like results for `CC1=C2CC3OC3(C)CCC3OC3(C)CC2OC1=O` (stereo not drawn) were, in that order, “inactive” and “inactive”.
With `NCc1ccccc1CC(=O)N[C@@H]1C(=O)N2C(C(=O)O)=C(CSc3nnnn3CC(=O)O)CS[C@H]12`, the Potency in assay [1] is 5.08 µM (active); in assay [2] it was 15.8 µM (active).
The like results for `C[C@@H]1CCN(C(=O)CC#N)C[C@@H]1N(C)c1ncnc2[nH]ccc12` were, in that order, “inactive” and “inactive”.
As for `C=CC1(C)C=C2C(=O)CC3C(C)(C)CCCC3(C(=O)O)C2(O)CC1` (stereo not drawn), the Potency entry in assay [1], in assay [2] and in assay [3] was “inactive” each time.
In the case of `Clc1ccc(CN[C@H]2CCN(c3ncc(Br)cn3)C2)c(Cl)c1`, the Potency entry in assay [1] and in assay [2] was “inactive” each time.
Regarding `CC(=O)OCC(=O)[C@@]1(O)CC[C@H]2[C@@H]3C[C@H](C)C4=CC(=O)C=C[C@]4(C)[C@H]3[C@@H](O)C[C@@]21C`, the Potency result in assay [1] and in assay [2] was “inactive” throughout.
For `CCOC(=O)c1ccc(N(C)c2csc(-c3ccccc3)n2)cc1`, the Potency result in assay [1] and in assay [2] was “inactive” each time.
With `CCCCC(=O)OCC(=O)[C@]1(O)Cc2c(O)c3c(c(O)c2[C@@H](O[C@H]2C[C@H](NC(=O)C(F)(F)F)[C@H](O)[C@H](C)O2)C1)C(=O)c1c(OC)cccc1C3=O`, the Potency entry in assay [1] and in assay [2] was “inactive” each time.
Consider `COC(=O)c1cc(CN2CCN(C(=N)N)CC2)cc(C(=O)N2CCN(C(=O)c3ccc(C(=N)N)cc3)CC2)c1`, for which the Potency result in assay [1] and in assay [2] was “inactive” throughout.
Regarding `COc1ccc(/C=C/C(=O)O[C@H]2[C@@H]3C=CO[C@@H](O[C@@H]4O[C@H](CO)[C@@H](O)[C@H](O)[C@H]4O)[C@@H]3[C@@]3(CO)O[C@@H]23)cc1O`, the Potency result in assay [1] and in assay [2] was “inactive” in each case.
Take `CC(=O)OC(CSC1CCC(=O)OC(C)CCC(=O)C1)C(=O)O` (stereo not drawn): the Potency result in assay [1] and in assay [2] was “inactive” each time.
As for `CC(C)C(=O)OCC(=O)[C@@]12O[C@H](C3CCCCC3)O[C@@H]1C[C@H]1[C@@H]3CCC4=CC(=O)C=C[C@]4(C)[C@H]3[C@@H](O)C[C@@]12C`, the Potency result in assay [1] and in assay [2] was “inactive” in each case.
With `OC[C@H]1O[C@@H](Oc2cc(O)cc(-c3cc4ccc(O)cc4o3)c2)[C@H](O)[C@@H](O)[C@@H]1O`, in assay [1], the Potency entry is “inactive”. The Potency in assay [2] was 8.81 µM (active).
Consider `C[C@]12CC[C@@H]3c4ccc(O[C@@H]5O[C@H](C(=O)O)[C@@H](O)[C@H](O)[C@H]5O)cc4CC[C@H]3[C@@H]1CCC2=O`, for which the Potency entry in assay [1] and in assay [2] was “inactive” each time.
For `FC(F)(F)c1cc(C(F)(F)F)c2ccc3nc(-c4nnco4)cn3c2n1`, the Potency result in assay [1], in assay [2] and in assay [3] was “inactive” each time.
With `N[C@@H](CC(=O)N1CCn2c(nnc2C(F)(F)F)C1)Cc1[nH]nc2c(F)c(F)ccc12`, the Potency entry in assay [1], in assay [2] and in assay [3] was “inactive” in each case.
`Cc1cc(C)c(S(=O)(=O)N(Cc2ccc(-c3cccc(S(C)(=O)=O)c3)cc2)Cc2ccc(C(F)(F)F)o2)c(C)c1`: the Potency result in assay [1], in assay [2] and in assay [3] was “inactive” each time.
For the compound `C=C1C2=CC(O)C(C)C1(C)CC/C(C)=C/CCC1(C)OC1C2=O` (stereo not drawn), the Potency result in assay [1], in assay [2] and in assay [3] was “inactive” throughout.
Take `Cc1c(N2C(=O)c3ccc(C(=O)O)cc3C2=O)c(=O)n(-c2ccccc2)n1C`: the Potency result in assay [1], in assay [2] and in assay [3] was “inactive” each time.
Regarding `C[C@@H]1C[C@H]2[C@@H]3CCC4=CC(=O)C=C[C@]4(C)[C@@]3(F)[C@@H](O)C[C@]2(C)[C@@]1(O)C(=O)COP(=O)(O)O`, the Potency entry in assay [1], in assay [2] and in assay [3] was “inactive” in each case.
